Measurements reported in paper PMC11006913.
Where a chain is given by its changes, count along the chain named.

Legend:
Assay in all cases: PBM; 200 nM protein, PBS
Settings in all cases: dsDNA, one strand shown
[1] = target: T1, SIX6 (Homo sapiens, UniProt O95475 114-200, L167I)
T1 sequence: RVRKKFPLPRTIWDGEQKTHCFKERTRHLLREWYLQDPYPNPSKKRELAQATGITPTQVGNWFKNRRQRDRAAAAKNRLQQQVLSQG

[2] = target: T2, SIX6 (Homo sapiens, UniProt O95475 114-200, L143V)
T2 sequence: T1 sequence with L30V, I54L

[3] = target: T3, SIX6 (Homo sapiens, UniProt O95475 114-200, H141N)
T3 sequence: T1 sequence with H28N, I54L

[4] = target: T4, SIX6 (Homo sapiens, UniProt O95475 114-200, T165P)
T4 sequence: T1 sequence with T52P, I54L

[5] = target: T5, SIX6 (Homo sapiens, UniProt O95475 114-200, L167M)
T5 sequence: T1 sequence with I54M

[6] = target: T6, SIX6 (Homo sapiens, UniProt O95475 114-200, L143M)
T6 sequence: T1 sequence with L30M, I54L

[7] = target: T7, SIX6 (Homo sapiens, UniProt O95475 114-200, L143I)
T7 sequence: T1 sequence with L30I, I54L

[8] = target: T8, SIX6 (Homo sapiens, UniProt O95475 114-200, T165G)
T8 sequence: T1 sequence with T52G, I54L

[9] = target: T9, SIX6 (Homo sapiens, UniProt O95475 114-200, T139Q)
T9 sequence: T1 sequence with T26Q, I54L

[10] = target: T10, SIX6 (Homo sapiens, UniProt O95475 114-200, T165A)
T10 sequence: T1 sequence with T52A, I54L

[11] = target: T11, SIX6 (Homo sapiens, UniProt O95475 114-200, L167V)
T11 sequence: T1 sequence with I54V

[12] = target: T12, SIX6 (Homo sapiens, UniProt O95475 114-200)
T12 sequence: T1 sequence with I54L

[13] = target: T13, SIX6 (Homo sapiens, UniProt O95475 114-200, T165I)
T13 sequence: T1 sequence with T52I, I54L

Sequence	binding signal [1]	binding signal [2]	binding signal [3]	binding signal [4]	binding signal [5]	binding signal [6]	binding signal [7]	binding signal [8]	binding signal [9]	binding signal [10]	binding signal [11]	binding signal [12]	binding signal [13]
CCGCAGCG	8.92 upbm affinity estimate (log intensity, higher = more binding, comparable within an allelic series)	8.95 upbm affinity estimate (log intensity, higher = more binding, comparable within an allelic series)	8.92 upbm affinity estimate (log intensity, higher = more binding, comparable within an allelic series)	9.03 upbm affinity estimate (log intensity, higher = more binding, comparable within an allelic series)	8.98 upbm affinity estimate (log intensity, higher = more binding, comparable within an allelic series)	8.95 upbm affinity estimate (log intensity, higher = more binding, comparable within an allelic series)	8.96 upbm affinity estimate (log intensity, higher = more binding, comparable within an allelic series)	8.86 upbm affinity estimate (log intensity, higher = more binding, comparable within an allelic series)	8.88 upbm affinity estimate (log intensity, higher = more binding, comparable within an allelic series)	8.92 upbm affinity estimate (log intensity, higher = more binding, comparable within an allelic series)	8.99 upbm affinity estimate (log intensity, higher = more binding, comparable within an allelic series)	8.96 upbm affinity estimate (log intensity, higher = more binding, comparable within an allelic series)	8.92 upbm affinity estimate (log intensity, higher = more binding, comparable within an allelic series)
GTATCAAC	11.2 upbm affinity estimate (log intensity, higher = more binding, comparable within an allelic series)	10.3 upbm affinity estimate (log intensity, higher = more binding, comparable within an allelic series)	11.3 upbm affinity estimate (log intensity, higher = more binding, comparable within an allelic series)	9.76 upbm affinity estimate (log intensity, higher = more binding, comparable within an allelic series)	10.6 upbm affinity estimate (log intensity, higher = more binding, comparable within an allelic series)	11 upbm affinity estimate (log intensity, higher = more binding, comparable within an allelic series)	10.4 upbm affinity estimate (log intensity, higher = more binding, comparable within an allelic series)	11.4 upbm affinity estimate (log intensity, higher = more binding, comparable within an allelic series)	11.3 upbm affinity estimate (log intensity, higher = more binding, comparable within an allelic series)	11.3 upbm affinity estimate (log intensity, higher = more binding, comparable within an allelic series)	11 upbm affinity estimate (log intensity, higher = more binding, comparable within an allelic series)	11.1 upbm affinity estimate (log intensity, higher = more binding, comparable within an allelic series)	11.1 upbm affinity estimate (log intensity, higher = more binding, comparable within an allelic series)
CGATATCC	11.1 upbm affinity estimate (log intensity, higher = more binding, comparable within an allelic series)	10.2 upbm affinity estimate (log intensity, higher = more binding, comparable within an allelic series)	11.1 upbm affinity estimate (log intensity, higher = more binding, comparable within an allelic series)	9.62 upbm affinity estimate (log intensity, higher = more binding, comparable within an allelic series)	10.6 upbm affinity estimate (log intensity, higher = more binding, comparable within an allelic series)	10.9 upbm affinity estimate (log intensity, higher = more binding, comparable within an allelic series)	10.3 upbm affinity estimate (log intensity, higher = more binding, comparable within an allelic series)	11.1 upbm affinity estimate (log intensity, higher = more binding, comparable within an allelic series)	11.2 upbm affinity estimate (log intensity, higher = more binding, comparable within an allelic series)	11 upbm affinity estimate (log intensity, higher = more binding, comparable within an allelic series)	10.9 upbm affinity estimate (log intensity, higher = more binding, comparable within an allelic series)	11 upbm affinity estimate (log intensity, higher = more binding, comparable within an allelic series)	10.9 upbm affinity estimate (log intensity, higher = more binding, comparable within an allelic series)
GATATCCC	11.1 upbm affinity estimate (log intensity, higher = more binding, comparable within an allelic series)	10.2 upbm affinity estimate (log intensity, higher = more binding, comparable within an allelic series)	11.1 upbm affinity estimate (log intensity, higher = more binding, comparable within an allelic series)	9.49 upbm affinity estimate (log intensity, higher = more binding, comparable within an allelic series)	10.8 upbm affinity estimate (log intensity, higher = more binding, comparable within an allelic series)	11 upbm affinity estimate (log intensity, higher = more binding, comparable within an allelic series)	10.2 upbm affinity estimate (log intensity, higher = more binding, comparable within an allelic series)	11.2 upbm affinity estimate (log intensity, higher = more binding, comparable within an allelic series)	11.1 upbm affinity estimate (log intensity, higher = more binding, comparable within an allelic series)	11 upbm affinity estimate (log intensity, higher = more binding, comparable within an allelic series)	11 upbm affinity estimate (log intensity, higher = more binding, comparable within an allelic series)	11 upbm affinity estimate (log intensity, higher = more binding, comparable within an allelic series)	11 upbm affinity estimate (log intensity, higher = more binding, comparable within an allelic series)
ACTGATAC	11.3 upbm affinity estimate (log intensity, higher = more binding, comparable within an allelic series)	10.3 upbm affinity estimate (log intensity, higher = more binding, comparable within an allelic series)	11.3 upbm affinity estimate (log intensity, higher = more binding, comparable within an allelic series)	9.79 upbm affinity estimate (log intensity, higher = more binding, comparable within an allelic series)	10.5 upbm affinity estimate (log intensity, higher = more binding, comparable within an allelic series)	10.9 upbm affinity estimate (log intensity, higher = more binding, comparable within an allelic series)	10.4 upbm affinity estimate (log intensity, higher = more binding, comparable within an allelic series)	11.3 upbm affinity estimate (log intensity, higher = more binding, comparable within an allelic series)	11.3 upbm affinity estimate (log intensity, higher = more binding, comparable within an allelic series)	11.2 upbm affinity estimate (log intensity, higher = more binding, comparable within an allelic series)	10.9 upbm affinity estimate (log intensity, higher = more binding, comparable within an allelic series)	11 upbm affinity estimate (log intensity, higher = more binding, comparable within an allelic series)	11 upbm affinity estimate (log intensity, higher = more binding, comparable within an allelic series)
CCCCGAGG	8.95 upbm affinity estimate (log intensity, higher = more binding, comparable within an allelic series)	8.89 upbm affinity estimate (log intensity, higher = more binding, comparable within an allelic series)	8.99 upbm affinity estimate (log intensity, higher = more binding, comparable within an allelic series)	8.94 upbm affinity estimate (log intensity, higher = more binding, comparable within an allelic series)	9.01 upbm affinity estimate (log intensity, higher = more binding, comparable within an allelic series)	9.07 upbm affinity estimate (log intensity, higher = more binding, comparable within an allelic series)	8.96 upbm affinity estimate (log intensity, higher = more binding, comparable within an allelic series)	9.07 upbm affinity estimate (log intensity, higher = more binding, comparable within an allelic series)	9.12 upbm affinity estimate (log intensity, higher = more binding, comparable within an allelic series)	8.94 upbm affinity estimate (log intensity, higher = more binding, comparable within an allelic series)	9 upbm affinity estimate (log intensity, higher = more binding, comparable within an allelic series)	8.97 upbm affinity estimate (log intensity, higher = more binding, comparable within an allelic series)	8.96 upbm affinity estimate (log intensity, higher = more binding, comparable within an allelic series)
